# IL-1B inflam inh: inhibitors of inflammasome signaling (IL-1 beta secretion); THP-1 LPS/ATP IL-1B secretion, AlphaLISA, 16 h; hits give low values; activity change, % at 57.5 µM; 360,000 tested, 4.7% active; AID 743279; in the data active = activity change below about -50%; inconclusive = mostly about -30% to -49%
#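 Secreted IL-1B measured by AlphaLISA bead assay after 16 h compound exposure of THP-1 cells; compounds (final up to 57.5 uM) added 1 h before LPS (250 ng/mL) and ATP (1.25 mM) stimulation; lower signal means less secretion.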
# HT1080 IDH1KD tx: toxicity to HT-1080 IDH1 knockdown cells (counter line); HT-1080 IDH1 knockdown viability, ATP luminescence, 48 h; Potency, µM (highest dose often 46.1 µM), inactives show at the top dose activity, negative = toxicity, usual class: cytotoxic; 360,000 tested, 2% active;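 also: potency is read from the fitted curve at half-maximal effect; 0% = DMSO wells and -100% = cell-free medium wells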
#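 CellTiter-Glo luminescence after 48 h compound exposure at 37 degrees C of IDH1-knockdown HT-1080 cells in 5% FBS RPMI. %Activity scaled between DMSO wells and cell-free media wells, with curves fitted and assigned curve classes.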
# TDP1 cell noCPT: qHTS for Inhibitors of human tyrosyl-DNA phosphodiesterase 1 (TDP1): qHTS in cells in absence of CPT. Potency, µM (doses to about 46.2 µM), without a hit: at the top dose activity change, negative = growth inhibition, hits mostly inhibitors. DT40 Tdp1-/- hTDP1 cells, no CPT, ATP luminescence, 48 h. 420,000 tested, 15% active; also: potency is read from the fitted curve at half-maximal effect; nearly all actives have a fitted effect of over 55% in size
#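 Seeded 400 DT40-hTDP1 cells/well (vehicle DMSO, no 20 nM CPT); pinned compounds; ≥48 hr at 37 °C; CellTiter-Glo luminescence as viability measure.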
# HT1080-NT tox: kills 2HG-producing HT-1080-NT fibrosarcoma cells; HT-1080-NT fibrosarcoma viability, CellTiter-Glo ATP luminescence, 48 h; Potency, µM (doses to about 46.1 µM), for the others: top-dose activity, negative = less viability, actives largely listed as cytotoxic; 360,000 tested, 1.6% active; AID 686970;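 also: NT is the 2HG producing partner of a matched IDH1 knockdown line; potency is read from the fitted curve at half-maximal effect; 0% = DMSO-treated cells and -100% = media-only wells without cells; nearly all actives have a fitted effect of over 55% in size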
#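 A 48-hour cytotoxicity screen used HT-1080-NT cells plated 2 hours before compound delivery. ATP-based CellTiter-Glo luminescence measured viability, normalized to DMSO and no-cell controls.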
# DT40 TDP1 CPT: growth inhibition of DT40 Tdp1-/-;hTDP1 cells with camptothecin (screen for TDP1 inhibitors) | AID 686979 | Potency, µM (titrated, usually from 46.2 µM), inactives show top-dose activity change, negative = growth inhibition, actives largely listed as inhibitors | chicken DT40 Tdp1-/-;hTDP1 cells + 20 nM CPT, ATP luminescence, 48 h | 420,000 tested, 12% active; also: potency is read from the fitted curve at half-maximal effect; nearly all actives have a fitted effect of over 55% in size
#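 Chicken DT40 Tdp1-/- cells stably complemented with human TDP1 were seeded at 400 cells/well in medium containing 20 nM camptothecin, exposed to pin-transferred compounds, and grown at 37 °C for at least 48 hr. Viability was read as ATP luminescence.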
# Active calls of the source: *; ? = inconclusive; . = not tested or not shown; [ ] = dose if it differs, or a comment. Compounds with a hit are over-represented: about 19% of the library has one in this group of screens. Unless noted, calls follow the shape of the dose curve; as a rule, active = well fitted curve in the direction sought with a large enough effect; inconclusive = small, poorly fitted or top-dose-only effect, or another doubt; inactive = no such curve, though single readings can be large; an effect the other way counts as inactive or inconclusive. Unless noted, % is scaled to controls: 0 for no effect and ±100 for the full control effect.
SMILES,IL-1B inflam inh,HT1080 IDH1KD tx,TDP1 cell noCPT,HT1080-NT tox,DT40 TDP1 CPT
CN(C)c1ccc(C(=O)/C=C/c2ccco2)cc1,-100.9*,20.5%,?,18.4%,14.6µM*
CCc1ccc(NC(=O)C2CCC(CNS(=O)(=O)c3ccc4c(c3)C(C)(C)C(=O)N4C)CC2)cc1 (stereo unspecified),.,.,6.2%,.,-1.9%
O=C(CN1CCN(c2ccccc2F)CC1)NC(=O)NCc1ccccc1,-18.2,-0.9%,?,-1.3%,-6.4%
O=C(/C=C/c1ccc(Cl)cc1)N(c1ccccn1)C1CCCCC1,-57.2*,-12.3%,20.6µM*,-17.3%,?
CSCC[C@H](NC(=O)[C@@H]1CSC2c3ccccc3C(=O)N21)C(=O)NCc1ccco1 (stereo partly specified),3.8,20.0%,0.1%,10.9%,-12.7%
Cc1ccc2occ(CC(=O)N(Cc3ccc(Cl)cc3)Cc3ccco3)c2c1,.,.,23.1µM*,.,?
CCCN1C(=O)c2ccccc2NC1c1ccc(OC)c(COc2ccc([N+](=O)[O-])c(C)c2)c1 (stereo unspecified),.,.,17.8µM*,.,?
CC1=Nc2ccccc2N=C(NC(=O)CSc2nnnn2-c2ccccc2)C1c1ccccc1 (stereo unspecified),-12.9,1.0%[9.24 µM],29.1µM*,-13.6%,?
Cc1nc2nc(CNC(=O)c3cccc(F)c3)nn2c(C)c1CCC(=O)Nc1ccc(F)cc1,.,.,-8.6%,.,2.0%
C[C@H](CO)N1C[C@H](C)[C@@H](CN(C)C)Oc2c(NS(=O)(=O)c3ccc(F)cc3)cccc2C1=O,13.9,11.8%,-20.7%,13.0%,-3.6%
CCS(=O)(=O)N1Cc2ccccc2CC1C(=O)Nc1nc2ccccc2s1 (stereo unspecified),11.6,-3.7%,16.4µM*,-13.4%,?
COc1ccc(N=C2SC(CC(=O)Nc3ccccc3)C(=O)N2CCc2ccccn2)cc1 (stereo unspecified),-12.6,10.1%,?,1.5%,?
CN(C)/C=C(/C(=O)c1ccccc1)n1cncn1,23.2,13.3%,-4.1%,9.9%,4.5%
CCCCn1nnnc1C(c1cc2ccccc2o1)N1CCN(CC(=O)N2CCCC2)CC1 (stereo unspecified),-13.3,7.6%,?,5.6%,-17.6%
COc1ccc(C(CNC(=O)COc2ccccc2)N2CCCCC2)cc1 (stereo unspecified),0.0,7.5%,-0.5%,0.6%,-25.1%
Cc1ccc(-c2n[nH]c(=O)c3ccccc23)cc1S(N)(=O)=O,4.6,-3.4%,-19.8%,6.7%,-22.4%
O=[N+]([O-])c1ccc(-c2nc(Cl)c3c(n2)CCCC3)o1,-93.8*,?,16.4µM*,-5.5%,9.2µM*
Cc1ccc(S(=O)(=O)N(C)C[C@H]2Oc3cc(C#Cc4ccccc4)ccc3S(=O)(=O)N([C@H](C)CO)C[C@@H]2C)cc1,32.7,-3.1%,9.2µM*,-0.2%,10.3µM*
C=CCNC(=O)/C(C#N)=C/c1c(N2CCN(c3ccc(OC)cc3)CC2)nc2c(C)cccn2c1=O,9.6,-18.4%,13µM*,-19.0%,?
c1ccc(Oc2ccccn2)cc1,5.4,27.0%,-7.6%,26.1%,-14.5%
COc1ccc(-c2csc3ncnc(N4CCN(c5ccccc5[N+](=O)[O-])CC4)c23)cc1,-6.1,-28.8%,18.4µM*,-22.7%,?
COc1cc(NC(=O)c2ccc(C)cc2)c(OC)cc1NC(=O)CN1CCCCC1,?,?,29.1µM*,?,20.6µM*
Cc1nnc(SC(C)C(=O)Nc2ccc3ccccc3c2)n1C (stereo unspecified),6.4,-1.3%,27.4%,-1.8%,4.2%
CC(C)(C)OC(=O)N1CCCN(C(c2ccnc3ccccc23)c2nnnn2-c2ccc3c(c2)OCCO3)CC1 (stereo unspecified),-12.6,?,3.66µM*,23.1µM*,?
